Compound activity (PubChem BioAssay)
DAX1 inh-1 – NR0B1 (DAX1) inhibition. P51843. HEK293 Gal4-DAX1 luciferase reporter, luminescence. inhibition, % at 6.75 µM. actives 0.99% (n = 340,000). AID 504766;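 active = inhibition above the mean over all tested compounds plus 3 SD, cut at about 4.2% in these data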;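 also: 0% = DAX1-transfected cells with DMSO and 100% = empty-vector control cells with DMSO; inhibition shows as a rise in luminescence from relieved DAX1 repression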
Target sequence (P51843 207-470 limits assumed): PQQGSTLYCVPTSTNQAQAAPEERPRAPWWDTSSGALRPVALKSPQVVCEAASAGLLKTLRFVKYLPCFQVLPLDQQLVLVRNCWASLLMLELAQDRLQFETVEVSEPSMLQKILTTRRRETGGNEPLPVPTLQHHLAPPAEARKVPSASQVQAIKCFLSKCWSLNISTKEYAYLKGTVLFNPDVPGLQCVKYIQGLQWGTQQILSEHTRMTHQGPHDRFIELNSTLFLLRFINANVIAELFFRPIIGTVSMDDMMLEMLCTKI
ssDAF-12 act – activators of S. stercoralis DAF-12 nuclear receptor. activation, % at 6.8 µM. actives 1% (n = 370,000). AID 652126. HEK293 ssDAF-12/GRIP1 lit1-tk-luc reporter, luminescence; % of 3 µM dafachronic acid response;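 active = activation above the mean over all tested compounds plus 3 SD, cut at about 0.9% in these data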;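 also: 0% = DMSO-only wells and 100% = 3 µM delta7-dafachronic acid wells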
DAX1 inh-2 – DAX1 (NR0B1) inhibition, primary screen; HEK293T StAR-luciferase reporter, SF-1/DAX-1 repression relief; inhibition, % at 6.8 µM; actives 1.1% (n = 370,000);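 active = inhibition above the mean over all tested compounds plus 3 SD, cut at about 3.6% in these data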;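 also: 0% = DAX-1 cells with DMSO and 100% = cells lacking DAX-1 with DMSO; higher inhibition means more luminescence from relief of DAX-1 repression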
hcDAF12 agonist – activates DAF-12 receptor from parasite H. contortus; activation, % at 6.8 µM; actives 1.4% (n = 370,000); HEK293 hcDAF-12 lit1-tk-luc reporter, luminescence; 0% DMSO, 100% Δ7-dafachronic acid; AID 652067;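 active = activation above the mean of all tested compounds plus 3 SD, cut at about 5.5% in these data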;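 also: 100% = response to 3 µM Δ7-dafachronic acid high control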
hgDAF-12 ag – agonists of H. glycines DAF-12 nuclear receptor. AID 687014. HEK293 GAL4-hgDAF12 UAS-luciferase reporter, agonist luminescence; normalized to butyrate control. activation, % at 6.8 µM. actives 1.8% (n = 370,000);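 active = activation above a cutoff set at the mean of all screened compounds plus 3 SD, cut at about 10% in these data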;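 also: 0% = DMSO wells and 100% = sodium butyrate wells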
* marks the source's active call; other numbers are inactive results; / = no result shown. The list is not random: actives were taken first. Their share in the collection is about 4.1%.

SMILES	DAX1 inh-1	ssDAF-12 act	DAX1 inh-2	hcDAF12 agonist	hgDAF-12 ag
CC1CCN(c2ccc(C(=O)O)cc2NS(=O)(=O)c2ccc(Cl)s2)CC1	/	-1	0	-1	-3
Cc1ccc(S(=O)(=O)Cc2ccc(C(=O)N3CCN(c4ccccn4)CC3)o2)cc1	4.7*	-2	0	-1	0
COC(=O)CSc1nnc(-c2n[nH]c3c2CCC3)n1N	/	-1	0	0	0
C=CCN1C(=O)/C(=C/c2ccc(OC)cc2)S/C1=N/c1nccs1	0	-2	0	0	0
O=C1c2ccccc2C(c2nnnn2-c2ccc3c(c2)OCCO3)N1CCCn1ccnc1 (stereo unspecified)	/	0	3.9*	1	1
CC1CCCC(NCC(=O)Nc2ccc(C(N)=O)cc2)C1C (stereo unspecified)	0	1.7*	1	-1	6
Cn1nc(NC(=O)C(F)(F)F)c2ncc(-c3ccc(Cl)cc3)nc21	4.2*	-1	0	-1	6
CC(Oc1ccc(Cl)cc1Cl)C(=O)NNC(=O)c1ccncc1 (stereo unspecified)	4.8*	0	0	-1	-1
Cc1cccc(-c2cc3nc4c(c(N5CCOCC5)n3n2)CCCC4)c1	3	-1	4.5*	3	8
Cc1nn(C)cc1/C=N/NC(=O)c1ccco1	4.9*	-1	1	2	8
Oc1ccc(Nc2nc(-c3cccs3)cs2)cc1	2	-1	0	-2	-1
Cc1[nH]c2ccccc2c1C(=O)COC(=O)c1ccc([N+](=O)[O-])s1	-1	1.0*	0	4	1
O=C(NCc1ccccc1)c1cc(-c2cccs2)on1	2	-1	1	1	5
CCCNC(=O)C(Cc1ccccc1)NS(=O)(=O)c1cccc2nsnc12 (stereo unspecified)	1	-1	0	0	2
C[C@@H]1CN(C(=O)c2cc(COc3cccc(C(F)(F)F)c3)on2)C[C@H](C)O1	2	-1	3	3	11*
Cc1nn2c(-c3ccncc3)ccnc2c1Cl	0	-1	0	0	12*
CCCCNC(=O)C[C@H]1C[C@@]2(C(=O)OCC)CCCC3=C2N(CCC3)C1=O	/	-1	0	1	-1
Cc1ccc(C2(COC(=O)C(C)C)CO2)c(OC(=O)C(C)C)c1 (stereo unspecified)	4.6*	-2	0	0	2
O=C(Nc1nccs1)c1ccc([N+](=O)[O-])cc1	1	1.2*	0	5	6
CC(C)C1C(=O)N(Cc2cn(Cc3ccco3)nn2)CCS(=O)(=O)N1Cc1ccc(-c2ccc(Cl)c(Cl)c2)cc1 (stereo unspecified)	-1	-1	0	-1	-2
Cc1nc(NCCCN2CCOCC2)c2cnn(-c3ccccc3)c2n1	1	0	2	4	12*
O=C(O)c1cc(N=Cc2c(O)c3ccccc3oc2=O)ccc1O	1	-1	0	-1	-1
Cn1nc(NC(=O)C(F)(F)F)c2nccnc21	1	0	-1	2	-2
Cc1nc(-c2nc(C(=O)NNS(C)(=O)=O)cs2)cs1	-1	-2	0	-1	-1
O=C1C(Cl)=C(N2CCCCCC2)C(=O)N1c1ccc(Br)cc1	0	2.2*	0	1	5
SMILES	DAX1 inh-1	ssDAF-12 act	DAX1 inh-2	hcDAF12 agonist	hgDAF-12 ag
N/C(=N\c1nc2ccccc2o1)NC(=O)c1ccccc1F	1	-1	1	1	3
O=C(COC(=O)c1ccccc1)NC12CC3CC(CC(C3)C1)C2	1	-1	3	1	1
Cc1cc(C(=O)NNC(=O)c2cccs2)c(C)o1	0	-1	0	0	-1
Cc1cc(C)nc(NC(=O)/C=C/c2ccccc2Cl)c1	2	0	3	4	12*
CN(C)C(=O)c1ccc(NC(=O)COc2ccc([N+](=O)[O-])cc2)cc1	1	-1	0	-1	-1
Cc1ccc(CN2CCCCC(NC(=O)c3ccc(F)cc3)C2=O)cc1 (stereo unspecified)	/	-2	-1	-3	0
Cn1c(/N=C/c2cccs2)nc2ccccc21	0	0	0	5.8*	4
COc1ccc(C=Nn2c(-c3ccc(F)cc3)n[nH]c2=S)cc1OCc1ccccc1	/	-2	0	0	2
CC(=NNc1nc2ccccc2o1)c1ncccn1	-5	-1	-5	0	-3
N/C(=N\OC(=O)c1ccco1)c1cccc([N+](=O)[O-])c1	1	0	2	5	13*
O=[N+]([O-])c1ccc(N/N=C/c2cccs2)nc1	6.0*	-1	1	3	11*
CC(C(=O)N1CCN(c2ccccc2)CC1)N1C(=O)C2CC=CCC2C1=O (stereo unspecified)	5.0*	0	0	-2	0
COC(=O)C1CCN(C(=O)COC(=O)c2cc(-c3cccs3)nn2-c2ccccc2)CC1	4.6*	-1	-1	-2	3
Cc1cccc(N2CCN(C(=O)c3c(-c4ccccc4Cl)noc3C)CC2)c1C	-2	-1	-5	-2	-3
CN1CCN(c2cnn(-c3ccccc3)c(=O)c2Br)CC1	0	-1	1	0	3
Clc1nc2c(-c3ccccc3)nnn2c2ccccc12	1	0	1	4	4
O=C(Nc1ccccc1N1CCCCC1)c1ncoc1-c1ccc(F)cc1	1	-1	0	0	0
C/C(=N\NC(=O)CSc1nnc(-c2ccccc2)n1-c1ccc(C)cc1)c1ccc(-c2ccccc2)cc1	/	-1	0	-2	-1
CCC(=O)Nc1ccc(S(=O)(=O)N2CCc3ccccc32)cc1	0	-1	-1	-1	-1
CCN1Cc2nnn(CC3CCCCC3)c2-c2ccccc2S1(=O)=O	/	-2	-2	-1	-2
CCCCOc1ccc(C(=O)n2ccc3ccc(-c4ccc5ccn(Cc6ccc(OC)cc6)c5c4)cc32)cc1	/	-1	-2	-1	-2
O=C(Nc1cccc(NC(=O)c2ccc(Br)o2)n1)c1ccc(Br)o1	0	-1	1	1	0
COc1ccc(C(C(=O)N(C)C2CCCC2)N(Cc2ccc(F)cc2)C(=O)c2cc(C)[nH]n2)cc1OC (stereo unspecified)	/	-2	0	-1	2
CCOC(=O)c1[nH]c2ccccc2c1NC(C)=O	1	0	0	3	2
O=c1[nH]ncn1-c1ccc(Br)cc1	5.2*	-1	0	-1	-2
